Measurements published in the supplement of paper PMC9844399.
Structures can show the parent of a compound that is named as a salt.

tested on: HeLa; assay: nuclear count per well, robust Z-score vs DMSO; higher = more cells (less toxicity); details: 10 µM; 6 h
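Note: Hoechst-stained nuclei counted by automated confocal imaging of four fields per well in 384-well plates, with the robust Z-score based on the per-plate DMSO median and robust SD.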

| SMILES | nuclear count per well |
| --- | --- |
| CN/C(=N\CCSCc1nc[nH]c1C)NC#N [Cimetidine] | 0.352 |
| C[C@]12CC[C@@H]3c4ccc(O)cc4CC[C@H]3[C@@H]1CC[C@@H]2O [Estradiol] | -0.229 |
| CN(C)CCOC(c1ccc(Cl)cc1)c1ccccn1 (centres undefined) [Carbinoxamine Maleate] | 0.505 |
| Cc1nc(Nc2ncc(C(=O)Nc3c(C)cccc3Cl)s2)cc(N2CCN(CCO)CC2)n1 [Dasatinib] | -1.63 |
| CC1=C(C(=O)O)N2C(=O)[C@@H](NC(=O)[C@H](N)c3ccccc3)[C@H]2SC1 [Cephalexin Monohydrate] | -0.594 |
| COc1ccc(-n2c(SCCCN3C(=O)c4cccc5cccc(c45)C3=O)nnc2-c2ccncc2)cc1 | 0.424 |
| OC[C@@H](O)[C@@H](O)[C@H](O)[C@@H](O)CO [Sorbitol] | 0.342 |
| CCOC(=O)C1=C(C)NC(=S)NC1c1cccc(O)c1 (centres undefined) [Monastrol] | 0.338 |
| NCCS | 1.19 |
| COCc1nc2c([nH]1)c(=O)n(C)c(=O)n2CC(C)C [8-methoxymethyl-IBMX] | -1.57 |
| NC(=O)N1c2ccccc2CC(=O)c2ccccc21 [Oxcarbazepine] | 0.119 |
| CO[C@H]1C[C@@H]2CC[C@@H](C)[C@@](O)(O2)C(=O)C(=O)N2CCCC[C@H]2C(=O)O[C@H]([C@H](C)C[C@@H]2CC[C@@H](OC(=O)C(C)(CO)CO)[C@H](OC)C2)CC(=O)[C@H](C)/C=C(\C)[C@@H](O)[C@@H](OC)C(=O)[C@H](C)C[C@H](C)/C=C/C=C/C=C/1C [Temsirolimus] | 0.576 |
| O=C(O)c1cccnc1Nc1cccc(C(F)(F)F)c1 [Niflumic acid] | 1.21 |
| CCCC(CCC)C(=O)O [Sodium Valproate] | -0.225 |
| CSc1ccc2c(c1)N(CCC1CCCCN1C)c1ccccc1S2 (centres undefined) | -0.0606 |
| COc1ccc(-c2ccc3c(N4CCOCC4)nc(N4C[C@@H](C)O[C@@H](C)C4)nc3n2)cc1CO | 0.656 |
| OC[C@@H](O)[C@@H](O)[C@H](O)[C@H](O)CO [Mannitol] | -0.686 |
| CC(S)C(=O)NCC(=O)O (centres undefined) [Tiopronin] | 0.258 |
| C[C@]12CCC3=C4CCC(=O)C=C4CC[C@H]3[C@@H]1CC[C@@]2(O)CC#N [Dienogest] | 1.14 |
| CCCCc1nc(Cl)c(CO)n1Cc1ccc(-c2ccccc2-c2nnn[nH]2)cc1 [Losartan potassium] | 0.167 |

| SMILES | nuclear count per well |
| --- | --- |
| Cc1ccc(S(=O)(=O)N[C@@H](Cc2ccccc2)C(=O)CCl)cc1 [Tosyl-Phe-CMK (TPCK)] | -3.24 |
| Nc1nc(Cl)nc2c1ncn2[C@@H]1O[C@H](CO)[C@@H](O)[C@@H]1F [Clofarabine] | -0.461 |
| CCCCCCCCCCCCC/C=C/[C@@H](O)[C@H](CO)NC(C)=O [C2 Ceramide] | 0.589 |
| NC(=O)c1ccc(-c2nc(-c3ccccn3)c(-c3ccc4c(c3)OCO4)[nH]2)cc1 | 0.125 |
| CC(C)/N=c1\cc2n(-c3ccc(Cl)cc3)c3ccccc3nc-2cc1Nc1ccc(Cl)cc1 [Clofazimine] | -0.182 |
| CC(C)COCC(CN(Cc1ccccc1)c1ccccc1)N1CCCC1 (centres undefined) | -0.594 |
| CCc1cccc2c3c([nH]c12)C(CC)(CC(=O)O)OCC3 (centres undefined) [Etodolac] | -1.07 |
| NC(=S)c1ccccc1 [Thiobenzamide] | -0.0414 |
| NC(=O)Cc1cccc(C(=O)c2ccccc2)c1N [Nepafenac] | -0.0527 |
| CC(C)NNC(=O)c1ccncc1 [Iproniazid Phosphate] | -0.732 |
| CCCCCCCC/C=C\C/C=C\C/C=C\CCCC(=O)O [Mead acid (20:3 n-9)] | 0.463 |
| CCCCCCCCCCCCC/C=C/[C@@H](O)[C@H](CO)NC(=O)CCCCCCCCCCCCCCC [C16 Ceramide] | 0.167 |
| Nc1ccc2c3c(cccc13)C(=O)NC2=O [4-Amino-1,8-naphthalimide] | 1.52 |
| Oc1cc2c(cc1O)CN(C(=S)NCCc1ccc(Cl)cc1)CCC2 [Capsazepine] | -1.71 |
| CC(C)NCC(O)c1ccc(O)c(O)c1 (centres undefined) | 0.629 |
| C=CC(N)CCC(=O)O (centres undefined) [Vigabatrin] | 0.0325 |
| CC[C@H](C)[C@H](N)C1=N[C@H](C(=O)N[C@@H](CC(C)C)C(=O)N[C@H](CCC(=O)O)C(=O)N[C@H](C(=O)N[C@H]2CCCCNC(=O)[C@H](CC(N)=O)NC(=O)[C@@H](CC(=O)O)NC(=O)[C@H](Cc3cnc[nH]3)NC(=O)[C@@H](Cc3ccccc3)NC(=O)[C@H]([C@@H](C)CC)NC(=O)[C@@H](CCCN)NC2=O)[C@@H](C)CC)CS1 [Bacitracin] | 0.532 |
| CCN(CC)CCCC(C)Nc1c2ccc(Cl)cc2nc2ccc(OC)cc12 (centres undefined) | -2.72 |
| Cc1cc(CS(=O)(=O)c2ccccc2)cc(OCc2ccc(CN3CCC[C@@H]3CO)cc2)c1 | -0.0923 |
